Several values for one entry are separate records, joined by “and”; a condition that tells them apart may be missing. Identical values can stand only once. Results filed as inconclusive are left out. The source holds several records for some structures; these can differ, active in one and inactive in another. Activity calls are given as the source filed them. Unless noted, calls follow the shape of the dose curve; as a rule, active = well fitted curve in the direction sought with a large enough effect; inconclusive = small, poorly fitted or top-dose-only effect, or another doubt; inactive = no such curve, though single readings can be large; an effect the other way counts as inactive or inconclusive.
Tests used:
[1] = target: Cellular tumor antigen p53 (Homo sapiens) (UniProt P04637); assay: Primary qHTS for small molecule compounds that upregulate eGFP-tagged delta133p53alpha (in N-terminal) cells. (AID 2060322); conditions: NCI-H358 eGFP-delta133p53alpha fluorescence, 24 h; activation: stronger effect = higher value; also: nearly all actives have a fitted effect of over 75% in size; also: potency is read from the fitted curve at half-maximal effect;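 as to activation: cells pre-induced with doxycycline then dosed without doxycycline; series mostly up to about 56 µM; 0% = DMSO vehicle and 100% = reference activator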
Procedure, shortened: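 NCI-H358 cells pre-induced 24 h with 10 ng/ml doxycycline for eGFP-delta133p53alpha, plated dox-free and exposed 24 h at 37C to titrated compounds. Fixed, Hoechst-stained; gated GFP peak intensity by laser scanning cytometry, normalized to DMSO (0%) and 57.5 uM 5-azacytidine (100%).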

[2] = target: Aldehyde dehydrogenase, mitochondrial (Homo sapiens) (UniProt P05091); assay: qHTS for Inhibitors of the Aldehyde Dehydrogenase Family (ALDH2) Confirmatory screens (AID 2061303; active = well fitted inhibition curve with a large enough effect; title and protocol of this record describe different tests; also: nearly all actives have a fitted effect of over 45% in size; also: potency is read from the fitted curve at half-maximal effect)
[3] = qHTS for Inhibitors of the Aldehyde Dehydrogenase Family (ALDH1A2, ALDH1A3, ALDH2, ALDH3A1) (AID 2061307); also: nearly all actives have a fitted effect of over 50% in size; as to Potency: test system not described further here; potency is read from the fitted curve at half-maximal effect
[4] = target: Aldehyde dehydrogenase, mitochondrial (Homo sapiens) (UniProt P05091); assay: qHTS for Inhibitors of the Aldehyde Dehydrogenase Family (ALDH2) Primary screen (AID 2061308); also: nearly all actives have a fitted effect of over 55% in size; also: potency is read from the fitted curve at half-maximal effect
[5] = target: Retinaldehyde dehydrogenase 3 (Homo sapiens) (UniProt P47895); assay: qHTS for Inhibitors of the Aldehyde Dehydrogenase Family (ALDH1A3) Confirmatory screens (AID 2061311); also: nearly all actives have a fitted effect of over 60% in size; also: potency is read from the fitted curve at half-maximal effect
[6] = target: Retinal dehydrogenase 2 (Homo sapiens) (UniProt O94788); assay: qHTS for Inhibitors of the Aldehyde Dehydrogenase Family (ALDH1A2) Confirmation screens (AID 2061314); also: nearly all actives have a fitted effect of over 65% in size; also: potency is read from the fitted curve at half-maximal effect
[7] = target: Retinaldehyde dehydrogenase 3 (Homo sapiens) (UniProt P47895); assay: qHTS for Inhibitors of the Aldehyde Dehydrogenase Family (ALDH1A3) Primary screen (AID 2061315); also: potency is read from the fitted curve at half-maximal effect
[8] = target: Aldehyde dehydrogenase 1A1 (Homo sapiens) (UniProt P00352); assay: qHTS for Inhibitors of the Aldehyde Dehydrogenase Family (ALDH1A1) Confirmatory screens (AID 2061316); also: nearly all actives have a fitted effect of over 65% in size; also: potency is read from the fitted curve at half-maximal effect
[9] = target: Retinaldehyde dehydrogenase 3 (Homo sapiens) (UniProt P47895); assay: qHTS for Inhibitors of the Aldehyde Dehydrogenase Family (ALDH1A3) Validation screen (AID 2061312); also: % is scaled to controls: 0 for no effect and ±100 for the full control effect; nearly all actives have a fitted effect of over 45% in size
[10] = BET inhibitor-based combinations targeting novel dependencies in MECOM-rearranged (r) AML: SET-2 cell line (AID 2202231); conditions: SET-2 AML cells viability, CellTiter-Glo luminescence, 48 h; viability: stronger effect = lower value, concentration not given here; also: nearly all actives have a fitted effect of over 35% in size; also: potency is read from the fitted curve at half-maximal effect;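 as to viability: plate controls were DMSO treated cells for no effect and wells without cells for full effect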
Procedure, shortened: (§1)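 Luminescent ATP readout (CellTiter-Glo) after 48 hr drug exposure gives viability. Curves span 11 concentrations and are normalized to DMSO and empty wells. Activity is reported as area under the curve and its Z-transform within each cell line.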

[11] = BET inhibitor-based combinations targeting novel dependencies in MECOM-rearranged (r) AML: OCI-AML3 cell line (AID 2202232); conditions: Potency: OCI-AML3 viability; also: potency is read from the fitted curve at half-maximal effect; nearly all actives have a fitted effect of over 35% in size
Procedure, shortened: as §1

[12] = BET inhibitor-based combinations targeting novel dependencies in MECOM-rearranged (r) AML: MV-4-11 cell line (AID 2202233); also: potency is read from the fitted curve at half-maximal effect; nearly all actives have a fitted effect of over 45% in size
Procedure, shortened: (§2)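 Luminescent ATP readout (CellTiter-Glo, 15 min at room temperature) after 48 hr drug exposure gave viability. Dose-response curves, normalized to DMSO and empty-well controls, were summarized as area under the curve and its mean-centred Z-score.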

[13] = BET inhibitor-based combinations targeting novel dependencies in MECOM-rearranged (r) AML: HNT-34 cell line (AID 2202234); also: potency is read from the fitted curve at half-maximal effect; nearly all actives have a fitted effect of over 35% in size
Procedure, shortened: as §2

[14] = BET inhibitor-based combinations targeting novel dependencies in MECOM-rearranged (r) AML: AML-191 cell line (AID 2202236; also: potency is read from the fitted curve at half-maximal effect; nearly all actives have a fitted effect of over 35% in size)
Procedure, shortened: as §1

Sequence of Cellular tumor antigen p53 (Homo sapiens) (P04637 whole entry, looked up): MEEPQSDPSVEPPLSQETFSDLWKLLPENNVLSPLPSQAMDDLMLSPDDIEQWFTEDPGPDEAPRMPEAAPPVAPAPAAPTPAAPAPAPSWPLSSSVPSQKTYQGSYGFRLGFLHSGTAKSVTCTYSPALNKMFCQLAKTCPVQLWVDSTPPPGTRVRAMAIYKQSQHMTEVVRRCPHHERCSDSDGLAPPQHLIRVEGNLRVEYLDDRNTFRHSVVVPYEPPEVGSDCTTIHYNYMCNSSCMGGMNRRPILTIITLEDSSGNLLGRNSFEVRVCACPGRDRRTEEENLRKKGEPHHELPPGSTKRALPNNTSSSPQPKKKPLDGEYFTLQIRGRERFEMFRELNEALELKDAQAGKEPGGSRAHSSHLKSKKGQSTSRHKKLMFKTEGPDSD

COc1ccc(CC2NCCc3c2[nH]c2ccc(C)cc32)cc1OC (stereo not given)
inactive: activation [1] 5.25% | Potency [2] | Potency [3] | Potency [4] | Potency [5] | Potency [6] | Potency [7] | Potency [8]

O=C(CCN1CCN(C(=O)OCc2cc(Cl)cc(Cl)c2)CC1)c1ccc2[nH]c(=O)oc2c1
active: Potency [2] 283 nM and 5.62 µM | Potency [3] 0.201 µM | Potency [4] 0.158 µM | Potency [5] 1.42 µM | Potency [8] 0.252 µM | Potency [11] 18.6 µM | Potency [12] 26.3 µM
inactive: activation [1] 10.1% | Potency [9] | Potency [7] | viability [10] 95.2%
252 nM (active) and inactive: Potency [6]

COc1cc(CC2COC(c3ccc(OC4OC(CO)C(O)C(O)C4O)c(OC)c3)C2CO)ccc1O (stereo not given)
active: Potency [5] 11 µM | Potency [7] 8.91 µM
inactive: activation [1] -20.6% | Potency [2] | Potency [3] | Potency [4] | Potency [6]

O=C(CCl)Nc1cccc(NC2=NS(=O)(=O)c3ccccc32)c1
active: Potency [1] 26.9 µM | Potency [6] 1.01 µM | Potency [8] 12.7 µM | Potency [10] 26.3 µM | Potency [11] 10.5 µM | Potency [12] 16.6 µM | Potency [13] 5.25 µM | Potency [14] 8.33 µM
inactive: Potency [2] | Potency [3] | Potency [4] | Potency [5] | Potency [7]

C=C1CC[C@@H]2[C@](C)(CO)[C@H](O)CC[C@@]2(C)[C@@H]1CC(=O)C1=CCOC1=O
inactive: activation [1] 9.16% | Potency [2] | Potency [3] | Potency [4] | Potency [5] | Potency [6] | Potency [8]

CCC(=O)c1cc(-c2ccc(Cl)cc2)n(-c2ccc(S(N)(=O)=O)cc2)c1C
inactive: activation [1] 0.955% | Potency [2] | Potency [3] | Potency [4] | Potency [5] | Potency [9] | Potency [7] | Potency [8]
